Composite z-score and z-score data for four molecules are collected here from PubChem BioAssay.

The nature of assay [1]: binders of probe aFSTL3 on microarray, primary screen, stem cell growth factor project, biochemical, small-molecule microarray, fluorescence 635/667 (AID 1064).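 Also: measures binding of the biotinylated anti-FSTL3 antibody to printed compounds.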 Conditions: higher = more signal.
Assay [2] can be described thus: binders from COS7 lysate, DM2A8 probe, primary screen, torsin A project, cell lysate, small-molecule microarray, fluorescence 635/667 (AID 1065). The conditions noted are these: higher = more signal, COS7 lysate expressing mutant human TOR1A.
The nature of assay [3]: binders of probe aFGF2 on microarray, primary screen, stem cell growth factor project, biochemical, small-molecule microarray, fluorescence 635/667 (AID 1067).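 Also: measures binding of biotinylated aFGF2 protein to printed compounds on slides; z-score merges feature fluorescence and signal-to-noise across triplicate slides.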 Conditions: higher = more signal.
Assay [4] can be described thus: binders of probe aFGF10 on microarray, primary screen, stem cell growth factor project, biochemical, small-molecule microarray, fluorescence 635/667 (AID 1071).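 Also: score merges 667 nm spot intensity and signal to noise from triplicate slides.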 The conditions noted are these: higher = more signal.
Assay [5] addresses Neurogenic locus notch homolog protein 2 (Homo sapiens) (UniProt Q04721). Nature of the assay: Notch2 binders on small-molecule microarrays, primary screen, biochemical, small-molecule microarray, 635 nm fluorescence, stem cell growth factors (AID 1073). Conditions: Notch2 binding, higher = more signal.
Assay [6] deals with Pro-neuregulin-1, membrane-bound isoform (Homo sapiens) (UniProt Q02297). Nature of the assay: NRG1 binders on small-molecule microarrays, primary screen, psychiatric disease protein project, biochemical, small-molecule microarray, fluorescence 635/667 (AID 1075).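 Also: score combines 667 nm spot fluorescence with signal to noise.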 The conditions noted are these: NRG1 binding, 635 nm fluorescence, higher = more signal.
Chain of Pro-neuregulin-1, membrane-bound isoform (Homo sapiens) (Q02297 whole entry, looked up, the tested form may be a part, canonical isoform): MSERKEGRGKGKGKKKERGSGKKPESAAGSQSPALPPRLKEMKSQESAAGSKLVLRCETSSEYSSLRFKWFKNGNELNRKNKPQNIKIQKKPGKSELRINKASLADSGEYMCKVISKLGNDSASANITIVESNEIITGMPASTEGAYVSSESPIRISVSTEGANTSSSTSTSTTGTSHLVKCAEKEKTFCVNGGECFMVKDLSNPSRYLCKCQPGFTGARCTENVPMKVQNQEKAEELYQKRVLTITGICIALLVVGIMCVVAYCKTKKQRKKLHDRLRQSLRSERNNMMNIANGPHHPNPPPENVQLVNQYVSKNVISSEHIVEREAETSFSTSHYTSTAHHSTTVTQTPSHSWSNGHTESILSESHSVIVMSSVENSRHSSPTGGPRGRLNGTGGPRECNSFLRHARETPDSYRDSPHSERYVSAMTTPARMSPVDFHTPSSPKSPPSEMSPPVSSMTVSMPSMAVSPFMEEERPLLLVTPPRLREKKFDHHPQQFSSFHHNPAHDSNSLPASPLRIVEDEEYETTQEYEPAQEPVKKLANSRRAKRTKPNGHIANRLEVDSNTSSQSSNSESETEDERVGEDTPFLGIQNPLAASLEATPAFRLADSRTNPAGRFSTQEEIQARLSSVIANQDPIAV
The subject of assay [7] is Neuregulin-1 EGF-like domain. Briefly: binders of neuregulin-1 EGF-like domain, primary screen, biochemical, small-molecule microarray, 635 nm fluorescence (AID 1081).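 Also: binding of the protein to compounds printed on small-molecule microarray slides.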 Conditions: small-molecule microarray binding, higher = more signal.
A short description of assay [8]: FRG1 promoter luciferase signal modulators, primary screen, FRG1 inhibition for FSHD, cell-based, C2C12 myotubes, firefly/Renilla luciferase, luminescence (AID 1084). Conditions: higher = more signal, called active from +8 up or from −8 down.
Assay [9] is described as follows: binders of probe aFST on microarray, primary screen, stem cell growth factor project, biochemical, small-molecule microarray, fluorescence 635/667 (AID 1086).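 Also: score merges 667 nm fluorescence with signal-to-noise of each printed compound spot.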 The conditions noted are these: higher = more signal.
Assay [10] is described as follows: binders of probe aHhip on microarray, primary screen, stem cell growth factor project, biochemical, small-molecule microarray, fluorescence 635/667 (AID 1087).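 Also: score merges spot fluorescence at 667nm with spot signal to noise ratio.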 The conditions noted are these: higher = more signal.
The subject of assay [11] is PRMT1 (protein arginine N-methyltransferase 1). Briefly: PRMT1 binders on small-molecule microarrays, primary screen, biochemical, small-molecule microarray, 635 nm fluorescence (AID 1088).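 Also: binding of Prmt1 protein to compounds spotted on small-molecule microarray slides.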 Conditions: small-molecule microarray binding, higher = more signal.
A short description of assay [12]: yeast growth modulation, basal conditions, primary screen, YJM789 clinical isolate, OD600, 24 h (AID 1089).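 Also: growth of clinical yeast isolate S. cerevisiae YJM 789 seeded 1000 cells per well; test concentration not given here.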 Conditions: S. cerevisiae YJM789 growth, higher = more signal, called active from +8 up or from −8 down.
A short description of assay [13]: fission yeast growth modulation, primary screen, strain 972, OD600, 24 h, no modulator (AID 1090).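 Also: basal condition with compound alone and no growth modifier present; test concentration not given here.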 Conditions: S. pombe 972 growth, higher = more signal, called active from +8 up or from −8 down.
A short description of assay [14]: S. cerevisiae growth modulation with rapamycin, primary screen, strain BY4716, OD600, 96 h (AID 1091). Also: test concentration not given here. Conditions: higher = more signal, called active from +8 up or from −8 down.
Assay [15] deals with Torsin-1A-interacting protein 2 (Homo sapiens) (UniProt Q8NFQ8). Briefly: LULL1 binders on small-molecule microarray, primary screen, cell lysate, human LULL1 lysate, 635/667 nm fluorescence (AID 1092).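 Also: probe is lysate of COS7 cells overexpressing human LULL1; score merges per-feature 667 nm fluorescence with signal-to-noise.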 Conditions: hLULL1 lysate binding, 635 nm fluorescence, higher = more signal.
Chain of Torsin-1A-interacting protein 2 (Homo sapiens) (Q8NFQ8 whole entry, looked up): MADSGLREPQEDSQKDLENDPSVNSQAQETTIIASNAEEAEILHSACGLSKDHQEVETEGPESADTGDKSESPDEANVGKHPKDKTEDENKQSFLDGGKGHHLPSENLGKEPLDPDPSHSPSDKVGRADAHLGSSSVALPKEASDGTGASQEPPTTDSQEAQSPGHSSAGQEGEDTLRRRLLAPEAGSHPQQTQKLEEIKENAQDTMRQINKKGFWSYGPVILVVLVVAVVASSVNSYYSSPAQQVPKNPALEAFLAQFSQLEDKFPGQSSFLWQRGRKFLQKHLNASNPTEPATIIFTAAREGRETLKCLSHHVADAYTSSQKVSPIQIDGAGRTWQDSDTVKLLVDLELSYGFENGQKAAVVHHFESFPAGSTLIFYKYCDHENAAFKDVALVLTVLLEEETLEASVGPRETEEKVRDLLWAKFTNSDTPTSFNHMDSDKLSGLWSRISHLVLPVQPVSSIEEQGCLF
Assay [16] is described as follows: E. coli growth modulation, two-sided OD650, primary screen, E. coli filamentation project, strain DRC41, 24 h (AID 1093).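 Also: MC1000 strain lacking acrAB efflux and sulA so SOS filamentation is blocked; test concentration not given here.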 Conditions: OD650, 24 h, higher = more signal, called active from +8 up or from −8 down.
Assay [17] can be described thus: small-molecule microarray binders of probe aLefty2, primary screen, biochemical, biotinylated probe, 635/667 nm fluorescence (AID 1094).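 Also: score merges spot fluorescence near 667 nm with spot signal-to-noise ratio.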 Conditions: higher = more signal.
The test system of assay [18] is Noggin (protein binding on small-molecule microarray). Briefly: Noggin binders on small-molecule microarray, primary screen, biochemical, 635/667 nm fluorescence (AID 1095).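 Also: score merges 667 nm feature fluorescence with signal to noise over triplicate slides.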 Conditions: 635 nm fluorescence, higher = more signal.
In assay [19] the target is Neurogenic locus notch homolog protein 3 (Homo sapiens) (UniProt Q9UM47). Nature of the assay: NOTCH3 binders on small-molecule microarray, primary screen, biochemical, 635/667 nm fluorescence (AID 1096). The conditions noted are these: NOTCH3 binding, 635 nm fluorescence, higher = more signal.
Chain of Neurogenic locus notch homolog protein 3 (Homo sapiens) (Q9UM47 whole entry, looked up): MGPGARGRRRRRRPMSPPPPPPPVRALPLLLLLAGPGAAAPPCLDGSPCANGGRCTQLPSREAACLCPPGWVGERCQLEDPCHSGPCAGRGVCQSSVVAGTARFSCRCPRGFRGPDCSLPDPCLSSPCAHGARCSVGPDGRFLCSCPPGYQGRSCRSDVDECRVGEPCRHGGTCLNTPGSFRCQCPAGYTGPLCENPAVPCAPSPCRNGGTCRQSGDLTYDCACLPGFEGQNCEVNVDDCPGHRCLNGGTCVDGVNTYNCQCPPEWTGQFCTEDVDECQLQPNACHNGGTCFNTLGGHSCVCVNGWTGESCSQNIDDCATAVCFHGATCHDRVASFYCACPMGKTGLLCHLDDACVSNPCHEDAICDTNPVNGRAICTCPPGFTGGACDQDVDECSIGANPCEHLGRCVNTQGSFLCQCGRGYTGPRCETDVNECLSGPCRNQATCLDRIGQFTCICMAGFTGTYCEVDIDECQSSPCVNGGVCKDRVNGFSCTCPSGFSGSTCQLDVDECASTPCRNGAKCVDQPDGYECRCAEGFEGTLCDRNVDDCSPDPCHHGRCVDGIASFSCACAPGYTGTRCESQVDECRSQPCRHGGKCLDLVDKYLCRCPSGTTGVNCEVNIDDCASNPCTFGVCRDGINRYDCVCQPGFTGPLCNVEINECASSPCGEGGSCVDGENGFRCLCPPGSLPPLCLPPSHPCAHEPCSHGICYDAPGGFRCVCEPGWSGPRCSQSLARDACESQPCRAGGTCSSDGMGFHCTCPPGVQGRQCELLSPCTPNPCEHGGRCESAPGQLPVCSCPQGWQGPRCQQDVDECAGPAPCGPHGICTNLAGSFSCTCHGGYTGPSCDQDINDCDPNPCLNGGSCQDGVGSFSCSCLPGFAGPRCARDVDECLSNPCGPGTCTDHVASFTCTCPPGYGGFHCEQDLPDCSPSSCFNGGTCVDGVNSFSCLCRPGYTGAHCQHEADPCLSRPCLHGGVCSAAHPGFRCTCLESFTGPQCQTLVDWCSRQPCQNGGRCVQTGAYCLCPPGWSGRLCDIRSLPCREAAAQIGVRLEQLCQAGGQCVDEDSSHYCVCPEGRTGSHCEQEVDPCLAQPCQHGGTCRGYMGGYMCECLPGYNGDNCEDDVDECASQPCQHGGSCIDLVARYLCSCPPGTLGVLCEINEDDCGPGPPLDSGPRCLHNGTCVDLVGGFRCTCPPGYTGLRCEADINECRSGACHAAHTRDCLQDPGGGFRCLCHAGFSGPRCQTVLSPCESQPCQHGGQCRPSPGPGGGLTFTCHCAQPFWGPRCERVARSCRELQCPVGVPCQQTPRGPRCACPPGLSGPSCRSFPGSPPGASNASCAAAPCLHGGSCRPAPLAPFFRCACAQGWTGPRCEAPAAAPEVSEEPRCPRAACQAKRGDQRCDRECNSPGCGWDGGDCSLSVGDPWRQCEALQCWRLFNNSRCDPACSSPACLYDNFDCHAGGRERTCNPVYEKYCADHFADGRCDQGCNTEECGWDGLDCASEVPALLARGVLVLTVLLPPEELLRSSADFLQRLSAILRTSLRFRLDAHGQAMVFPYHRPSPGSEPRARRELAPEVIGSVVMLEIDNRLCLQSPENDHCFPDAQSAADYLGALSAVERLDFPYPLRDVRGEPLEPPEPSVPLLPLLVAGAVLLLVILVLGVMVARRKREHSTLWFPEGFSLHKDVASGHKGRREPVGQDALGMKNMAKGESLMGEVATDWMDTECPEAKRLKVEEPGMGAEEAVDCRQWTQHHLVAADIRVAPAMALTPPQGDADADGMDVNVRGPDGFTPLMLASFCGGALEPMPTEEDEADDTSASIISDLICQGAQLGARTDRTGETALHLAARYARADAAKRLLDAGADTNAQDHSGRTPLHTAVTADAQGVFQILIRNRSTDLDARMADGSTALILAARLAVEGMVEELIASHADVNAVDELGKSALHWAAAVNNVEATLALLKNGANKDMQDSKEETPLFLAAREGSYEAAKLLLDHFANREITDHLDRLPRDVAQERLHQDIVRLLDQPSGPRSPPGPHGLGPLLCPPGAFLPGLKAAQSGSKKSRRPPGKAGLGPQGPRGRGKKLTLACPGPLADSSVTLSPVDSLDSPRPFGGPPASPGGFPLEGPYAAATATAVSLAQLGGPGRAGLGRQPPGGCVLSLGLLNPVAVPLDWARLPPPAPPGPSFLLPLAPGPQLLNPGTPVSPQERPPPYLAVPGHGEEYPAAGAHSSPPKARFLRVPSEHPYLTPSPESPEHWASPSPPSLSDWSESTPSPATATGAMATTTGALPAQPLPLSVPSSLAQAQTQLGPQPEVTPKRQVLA
A short description of assay [20]: small-molecule microarray binders of probe aEGFR, primary screen, biochemical, biotinylated probe, 635/667 nm fluorescence (AID 1097).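 Also: probe is a biotinylated anti-EGFR antibody binding compounds printed on slides; score combines fluorescence near 667 nm and signal to noise of each spot.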 Conditions: higher = more signal.

Where “and” joins values, the source holds several entries; their conditions need not be identical. Equal entries are not always repeated. Calls of active or inactive are those of the source.

With `C[C@@H]1CN2[C@@H](CC[C@@H](C)[C@@H]2c2ccc(Br)cc2)C(=O)O1`, the composite z-score in assay [1] was -0.267 and -0.0033; in assay [2], -0.0199 and 0.174; in [3], -0.116 and -0.0583; in assay [4], 0.215 and 0.604; in [5], 0.275 and 0.18; in assay [6] it was -0.368 and 0.158. The composite z-score in assay [7] is -0.704 and -0.829; in assay [9], -0.145 and 0.0701; in assay [10], -0.0994 and -0.274; in assay [11] it was -0.477 and -0.0962; in assay [15], -0.625 and 0.0053; in assay [17], -0.166 and -0.18. The composite z-score in [18] was 0.0137 and 0.546; in assay [19], -0.307 and -0.733; in [20], -0.111 and -0.154. In addition, the z-score in assay [8] was -0.735 (inactive) and -1.38 (inactive); in assay [12], 0.327 (inactive) and -1.72 (inactive); in [13], 0.398 (inactive) and -0.794 (inactive); in [14], 1.74 (inactive) and -0.538 (inactive); in [16] it was 0.0454 (inactive) and 0.082 (inactive).
Turning to `C[N+](C)(C)CCCCCCNC(=O)[C@H]1C[C@H]2C(=O)N[C@@H](CCCC[N+](C)(C)C)C(=O)N2[C@H]1c1ccc(O)cc1`, the composite z-score in assay [1] was 0.267 and 0.341; in assay [2] it was 0.137 and 0.115; in [3], -0.106 and -0.158; in assay [4] it was 0.105 and 0.129; in assay [5], -0.2 and -0.619; in assay [6], -0.0293 and -0.0659. For the same molecule, the composite z-score in assay [7] is 1.07 and 1.41; in assay [9], -0.15 and -0.508; in [10], -0.0994 and 0.2; in assay [11] it was 0.258 and -0.147; in assay [15], 0.106 and 0.967; in [17] it was -0.0322 and -0.0179. Also, the composite z-score is 0.938 and 0.161 in assay [18]; -0.275 and -0.316 in assay [19]; -0.151 and -0.236 in assay [20]. Besides, the z-score in [8] is 0.996 (inactive) and -0.0859 (inactive); in assay [12], 0.166 (inactive) and 0.547 (inactive); in [13], 0.268 (inactive) and -0.656 (inactive); in assay [14] it was 0.122 (inactive) and 0.411 (inactive); in assay [16], 0.595 (inactive) and -0.0409 (inactive).
Turning to `C=CCN(C(=O)C1N(C(C)(C)CO)C(=O)C2C(C(=O)O)C3C=CC21O3)c1ccc(OC)cc1` (stereo not given), the composite z-score is 1.84 and 1.41 in assay [1]; -1.16 and -1.03 in assay [2]; -0.237 and -0.195 in assay [3]; -1.49 and -0.243 in [4]; -1.71 and -1.79 in assay [5]; -0.16 and -1.32 in assay [6]. In addition, the composite z-score is 0.493 and -0.364 in [7]; -0.898 and -1.25 in assay [9]; -0.169 and -0.204 in assay [10]; -0.504 and -1.28 in assay [11]; 0.841 and 0.2 in assay [15]; 0.0499 and 0.0174 in assay [17]. Besides, the composite z-score in assay [18] was -2.91 and -3.66; in assay [19], -0.702 and -1.29; in assay [20] it was -0.263 and -0.315. Also, the z-score is 1.63 (inactive) and -0.0127 (inactive) in assay [8]; 0.0659 (inactive) and 1.13 (inactive) in [12]; -1.08 (inactive) and 0.202 (inactive) in assay [13]; 0.558 (inactive) and 0.921 (inactive) in [14]; 2.3 (inactive) and 1.15 (inactive) in assay [16].
In the case of `C=CCN(C(=O)C(c1cccs1)N(C(=O)/C=C\C(=O)O)c1ccc(CCO)cc1)C(C)(C)C` (stereo not given), the composite z-score is 0.396 and 0.476 in [1]; -0.534 and -0.804 in assay [2]; -0.212 and -0.192 in assay [3]; -0.439 and -1.66 in [4]; -0.898 and -1.52 in [5]; 1.04 and 2.28 in assay [6]. Also, the composite z-score in assay [7] was 0.71 and 1.3; in assay [9] it was -0.23 and -0.706; in assay [10], -0.0618 and -0.134; in [11], -0.417 and -0.231; in [15], 3.58 and 3.17; in assay [17], -0.0964 and -0.116. Further, the composite z-score was -2.17 and -1.9 in [18]; -0.583 and -1.21 in assay [19]; -0.106 and -0.209 in assay [20]. Besides, the z-score in assay [8] was 1.28 (inactive) and 0.16 (inactive); in assay [12], -0.042 (inactive) and 0.181 (inactive); in assay [13], -0.701 (inactive) and 0.442 (inactive); in [14], -0.3 (inactive) and -0.104 (inactive); in assay [16] it was 0.286 (inactive) and -0.294 (inactive).
